Screens: PubChem, several laboratories
Sampled rows, rich in hits. Any-hit rate of the full collection: about 4.1%.
Peg3 prom inh: Peg3 promoter activity inhibition | HeLa PEG-Prom luciferase reporter, luminescence, overnight | inhibition, % at 20 µM | actives 1.7% (n = 360,000);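 active means inhibition of at least 50% at 20 µM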
TWEAK-Fn14 inh: blocks TWEAK-Fn14 interaction in a reporter cell assay; TWEAK-stimulated Fn14 reporter cells, luciferase luminescence, 8 h; inhibition, % at 10 µM; actives 2% (n = 360,000); in the data active means inhibition above about 50%
Shn3 inh set2: Schnurri-3 reporter inhibition in Clone20 osteoblasts. Clone20 osteoblast Shn3 3'UTR firefly luciferase, 24 h. inhibition, % at 12.5 µM. actives 0.52% (n = 360,000);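 active means mean inhibition of at least 75% with every replicate also reaching 75%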;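 further: 0% = median of neutral control wells and 100% = pilot-screen positive control compound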
MITF TRPM1 inh: reduces MITF-dependent TRPM1 promoter luciferase signal; SK-MEL-5 TRPM1 promoter luciferase, 24 h; inhibition, % at 12.5 µM; actives 0.83% (n = 330,000);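 active means mean inhibition across replicates of 60% or more, whatever share of single replicates reaches that level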
EBV LMP1 NFkB: inhibitors of Epstein-Barr LMP1-induced NF-kappaB reporter; LMP1-induced NF-kappaB luciferase reporter cells, luminescence; inhibition, % at 12.5 µM; actives 0.69% (n = 350,000); AID 504558; in the data active means inhibition above about 41%;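 further: 0% = neutral control wells and 100% = reference inhibitor control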
TROY NFkB inh: TROY signaling inhibition. Q293 LMP1-TROYcd NF-kB luciferase reporter, 4 h. inhibition, % at 10 µM. actives 0.98% (n = 360,000). AID 1347056;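 active means compounds whose plate-normalised and pattern-corrected inhibition of the luciferase reporter signal at the single screening dose is 50% or more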
Starred values were filed as active, the others as inactive; ? = inconclusive; / = no result given.

SMILES	Peg3 prom inh	TWEAK-Fn14 inh	Shn3 inh set2	MITF TRPM1 inh	EBV LMP1 NFkB	TROY NFkB inh
N#C/C(=C/c1ccc(C(=O)O)cc1)C(=O)Nc1ccccc1	-8.5	-10.7	14.6	-10.6	4.2	2.2
COc1ccc(/C=C/CN2CCC(n3nccc3NC(=O)C3CCCC3)CC2)cc1	-4.7	-2.2	3.5	-1.2	-0.8	-18.2
O=C(O)c1ccc(S(=O)(=O)Nc2cccc(CP(=O)(c3ccccc3)c3ccccc3)c2)cc1	14.3	-3.0	-2.1	4.1	8.0	-4.1
O=C(N=Nc1c(O)[nH]c2ccc(Cl)cc12)c1cc(-c2cccs2)nc2ccccc12	70.4*	-49.7	9.8	18.7	1.4	6.8
COc1ccccc1OCC(=O)N/N=C/c1c(O)ccc2ccccc12	62.5*	11.4	25.4	48.2	17.7	28.6
Cc1ccccc1-n1nnnc1SCC(N)=O	12.3	1.5	13.2	5.2	-4.4	-8.5
COc1ccc(N(C(=O)CCl)C(C(=O)NCCc2ccccc2)c2cccs2)cc1 (centres undefined)	105.1*	60.4*	95.7*	88.3*	-3.0	-17.4
Cc1nc(SCC(=O)c2cccc([N+](=O)[O-])c2)n[nH]1	-7.9	-43.7	9.0	5.4	55.2*	-11.4
Cc1ccccc1-c1cc(C(=O)Nc2sc(C(=O)OC(C)C)c(C)c2C#N)c2ccccc2n1	31.1	62.0*	70.7	43.0	32.1	58.1*
CCOC(=O)c1c(C)[nH]c(C(=O)CSc2nnc(-c3ccncc3)n2CC)c1C	21.1	21.9	3.1	-6.3	1.1	12.9
c1ccc(CNc2c3c(nc4ncnn24)CCC3)cc1	-6.9	-0.1	24.5	12.9	10.4	11.4
C=CCN=c1scc(C)n1/N=C/c1ccc(O)c(O)c1	-115.7	-6.0	91.7*	-51.9	-8.4	31.7
CCC(COC)NC(=O)CCc1nnc(Cc2cccc(C(F)(F)F)c2)o1 (centres undefined)	-130.9	-11.5	-78.3	-62.5	-15.9	-44.2
CCOC(=O)Cc1csc(NC(=S)NC(=O)c2ccc([N+](=O)[O-])cc2)n1	9.3	-7.8	-26.9	-1.2	-6.8	-12.2
COc1cc(NC(=O)Nc2nc(C(N)Cc3ccc(C(F)(F)F)cc3)cs2)cc(OC)c1OC (centres undefined)	91.6*	4.7	28.0	/	/	14.0
Cc1cccc(NC(=O)C23CCC(C)(C(=O)O2)C3(C)C)c1 (centres undefined)	16.8	3.1	-20.5	1.1	-1.5	4.1
COc1ccc(-c2csc(/C(C#N)=C(\O)CSc3nccn3C)n2)cc1OC	-1.1	-0.5	14.5	-5.4	2.4	3.4
CCc1ccc(C(=O)/C=C/c2cnn(C)c2C)s1	-160.5	60.5*	-87.4	-35.6	1.2	67.4*
COc1cc(CNc2nnnn2C)ccc1OCc1ccc(F)cc1Cl	-3.1	-18.8	-39.8	9.2	-14.2	-4.0
CCOC(=O)N1CCN(C(=O)c2ccc3c(=O)n(Cc4ccc(Cl)cc4)c(=S)[nH]c3c2)CC1	25.8	-1.8	-0.7	-7.4	4.0	7.8
COc1ccc(N2CC(C(=O)NCc3cccnc3)CC2=O)cc1 (centres undefined)	7.1	75.4*	1.0	6.3	-6.8	/
CN(Cc1c(C(=O)N/N=C/c2ccccc2O)nnn1-c1nonc1N)C1CCCCC1	58.9*	-20.8	83.4	/	27.4	2.9
COc1ccccc1N1CCN(c2ncnc3c2oc2ccccc23)CC1	57.5*	21.1	-13.6	2.2	16.4	34.4
NC(=O)c1ccsc1NC(=O)c1ccc(S(=O)(=O)N2CCCc3ccccc32)cc1	19.9	92.1*	59.6	/	-12.4	61.4*
Cc1ccc(C#N)c(SCc2nnc(-c3ccc(Cl)cc3)o2)n1	46.0	97.6*	40.6	46.2	15.1	87.0*
SMILES	Peg3 prom inh	TWEAK-Fn14 inh	Shn3 inh set2	MITF TRPM1 inh	EBV LMP1 NFkB	TROY NFkB inh
O=C(c1n[nH]c(=O)c2ccccc12)N1CCN(Cc2ccc3c(c2)OCO3)CC1	6.4	1.9	-1.7	-1.2	1.3	6.4
CC(=O)[C@@]1(O)Cc2c(O)c3c(c(O)c2[C@H](O[C@H]2C[C@H](N)[C@H](O)[C@H](C)O2)C1)C(=O)c1ccccc1C3=O	98.7*	95.3*	93.4*	/	/	65.8*
O=C(CSc1ccccn1)NC1CCCc2c1cnn2-c1ccccc1F (centres undefined)	-20.5	9.8	-8.5	/	-4.1	0.2
Cc1ccc(NC(=O)c2cc(S(=O)(=O)NCC3CCCO3)ccc2F)cc1 (centres undefined)	-12.6	-17.5	12.4	/	0.2	-5.8
COc1ccc(-c2cc(-c3ccccc3)c(C#N)c(S(C)=O)n2)cc1 (centres undefined)	113.7*	11.8	1.7	69.6*	10.6	-19.9
Cc1ccc(NC(=O)c2noc3c2CCC3)cc1C	-46.6	56.2*	-42.3	-52.7	8.1	15.1
CCc1nnc(NC(=O)c2ccc(COc3ccc(C)cc3)o2)s1	-3.6	2.5	1.2	-0.5	-6.4	-32.3
O=C(O)CN1C(=O)/C(=C\c2cc(Br)ccc2OCc2ccc(Cl)cc2Cl)SC1=S	0.8	3.5	5.2	0.8	-2.4	87.3*
Cc1ccc(NC(=O)CSc2nncn2-c2ccccn2)cc1Cl	-10.4	2.8	10.1	-6.1	4.5	12.2
O=[N+]([O-])c1ccc(-c2nc(Nc3ccc(O)cc3)c3ccccc3n2)cc1	63.8*	41.0	32.9	41.0	-24.0	36.0
CCOc1cc(/C=C/C(=O)c2ccc(C)cc2)ccc1OCC(=O)N(C)C	49.4	58.7*	35.0	-4.1	18.8	-3.9
OC(c1ccccc1)c1ccncc1 (centres undefined)	-12.3	-0.7	-20.1	0.4	6.0	-4.4
CCOC(=O)c1c(N2C(=O)C3C4C=CC(O4)C3C2=O)sc2c1CCCC2 (centres undefined)	51.1*	7.1	10.6	1.4	5.1	1.7
O=C(COc1ccccc1)N/N=C/c1ccc([N+](=O)[O-])o1	-37.3	14.7	-5.5	68.0*	-6.1	-63.8
O=C(CN1C(=O)COc2ccccc21)N1CCOCC1	-4.7	-1.2	-12.3	2.4	8.1	9.9
Cc1ccc(NC2=C(NCCO)C(=O)c3ccccc3C2=O)cc1	-69.5	30.0	-50.7	14.6	-16.0	-0.3
CC(=O)c1ccc(N2CCC(c3cc(-c4ccc(Cl)cc4)n[nH]3)CC2)c([N+](=O)[O-])c1	22.9	62.0*	?	17.4	-1.8	48.5
COc1ccc(CNCCC(c2ccc(OC(C)C)cc2)c2ccccc2OC)cc1OC (centres undefined)	87.3*	4.7	82.4	66.2*	10.9	15.1
COc1cc(/C=C2/C(=O)c3cccc([N+](=O)[O-])c3C2=O)c(Br)cc1O	109.6*	57.5*	10.2	49.0	-13.9	28.4
Cn1nc(C(C)(C)C)cc1C(=O)N1CCCCC1c1cc(C(=O)Nc2ccc(F)c(Cl)c2)no1 (centres undefined)	24.6	31.3	85.6*	/	/	33.1
Clc1ccc(Nc2ncnc3ccc(Br)cc23)cc1	16.0	73.7*	44.3	19.4	35.6	35.0
O=C(C1CC(=O)N(c2ccc3c(c2)OCCO3)C1)N1CCN(Cc2ccccc2F)CC1 (centres undefined)	-4.8	1.0	15.6	-3.4	69.6*	6.6
Cc1nc(C)c(C(=O)Nc2ncc([N+](=O)[O-])s2)o1	37.7	85.4*	42.6	35.9	49.3*	33.1
CCCSc1nnc(Sc2nnnn2-c2ccccc2)s1	68.4*	81.8*	50.3	52.5	37.3	4.2
